Test results from ChEMBL document CHEMBL3988442, “University of Dundee, Small-Polar-MMV Screening Library” (2021).

Each compound was assayed against AMP-activated protein kinase, AMPK (Homo sapiens) (UniProt P54646+O43741+P54619+Q9UGJ0+Q9Y478+Q13131+Q9UGI9) (assay: AMP-dependent Kinase enzyme assay. An in vitro enzyme assay that detects ADP turnover that is directly proportional to AMPK activity. This uses naive AMPK that is activated during the assay with MK-8722). Conditions: 30 µM.
Format: functional
Design: scale not given: direction of the effect not stated beside the values

Question: How did the Percent Effect turn out when `O=C(NCCn1ccnc1-c1cc2n(n1)CCNC2)c1ccncc1` was run?
Answer: The Percent Effect was 1.13%.

Question: With `CCC(NC(=O)NC1CCN(S(C)(=O)=O)CC1)c1cccs1` (centres undefined) as the compound, how does the Percent Effect read?
Answer: The Percent Effect was -3.19%.

Question: How did the Percent Effect turn out when `Oc1cc(C2CCCCN2Cc2cccs2)nc(-c2ccncc2)n1` (centres undefined) was run?
Answer: The Percent Effect was 1.11%.

Question: `CCc1nnc(CS(=O)(=O)c2ccc(C)c(C)c2)n1C` was tested. Which Percent Effect did it give?
Answer: Its Percent Effect is 9.9%.

Question: With `O=C1NCCN(Cc2ccccc2)C1CC(=O)N1CCc2n[nH]cc2C1` (centres undefined) as the compound, how does the Percent Effect read?
Answer: Its Percent Effect is -20.4%.

Question: `COCC[C@]1(O)CCN(CC(=O)NCc2ccccc2C)C[C@H]1C` was tested. Which Percent Effect did it give?
Answer: Its Percent Effect is 8.23%.

Question: For `CCN(Cc1ccccn1)C1CCN(c2ccccc2)C1=O` (centres undefined), which Percent Effect is on record?
Answer: Its Percent Effect is -6.67%.

Question: For `CC(CN1CCOCC1)n1cncc1-c1cnn(Cc2ccccc2)c1` (centres undefined), which Percent Effect is on record?
Answer: The Percent Effect was 2.92%.

Question: How did the Percent Effect turn out when `O=C(NC1CC1)c1cnc2n1CCCC2` was run?
Answer: Its Percent Effect is -4.04%.

Question: For `CC(C)CN(Cc1ccccn1)Cc1ccccc1OCC(=O)O`, which Percent Effect is on record?
Answer: The Percent Effect was -7.24%.

Question: How did the Percent Effect turn out when `Cc1ccc(CNC(=O)NCc2ccco2)s1` was run?
Answer: Its Percent Effect is 2.27%.

Question: How did the Percent Effect turn out when `CCNc1ncc(C(=O)NCc2csc(-c3ncccn3)n2)cn1` was run?
Answer: The Percent Effect was 3.97%.

Question: Which Percent Effect does the source give for `CNC(=O)c1sc(C(NC(=O)c2ccccc2)C2CC2)nc1C` (centres undefined) here?
Answer: Its Percent Effect is -1.61%.

Question: Which Percent Effect does the source give for `CN(C)c1ccc(C(=O)N2CCC(c3cc4cnccc4[nH]3)CC2)cc1` here?
Answer: The Percent Effect was 20.5%.

Question: With `OCCN1CCCC(c2cccc(-c3ccccc3F)n2)C1` (centres undefined) as the compound, how does the Percent Effect read?
Answer: The Percent Effect was 20.3%.

Question: Which Percent Effect does the source give for `Cc1cccc(CN2CCOCC2c2[nH]ncc2C)n1` (centres undefined) here?
Answer: The Percent Effect was 16.3%.

Question: How did the Percent Effect turn out when `CCC(O)Cn1nc(-c2ccc(C(=O)O)cc2)cc1-c1ccc(F)cc1` (centres undefined) was run?
Answer: Its Percent Effect is 12%.

Question: Which Percent Effect does the source give for `CC(=O)Nc1ccc(CNC(=O)CNCc2snnc2C)cc1` here?
Answer: The Percent Effect was -1.84%.

Question: For `O=C(Cc1ccc(Cl)cc1)N[C@@H]1CCC[C@@H](O)[C@@H]1O`, which Percent Effect is on record?
Answer: Its Percent Effect is 22.5%.

Question: For `Cc1noc(C)c1C(=O)N1CCC(n2cccn2)CC1`, which Percent Effect is on record?
Answer: Its Percent Effect is -9.16%.

Question: With `COc1nc(C)ccc1CNC(=O)NC(c1ncc(C)s1)C1CC1` (centres undefined) as the compound, how does the Percent Effect read?
Answer: The Percent Effect was -2.14%.

Question: With `Cc1onc(-c2ccncc2)c1C(=O)NC1CCCOC1` (centres undefined) as the compound, how does the Percent Effect read?
Answer: Its Percent Effect is -0.537%.

Question: How did the Percent Effect turn out when `O=S1(=O)NC(C2CCCN(S(=O)(=O)N3CCCC3)C2)=Nc2ccccc21` (centres undefined) was run?
Answer: The Percent Effect was 13.9%.

Question: For `O=C1NCCCCC1NC(=O)N1CCCc2ccccc21` (centres undefined), which Percent Effect is on record?
Answer: Its Percent Effect is -0.938%.

Question: `CN(CCc1ccccn1)C(=O)c1cccs1` was tested. Which Percent Effect did it give?
Answer: Its Percent Effect is 6.23%.

Question: `COCCNc1nc(C)nc2c1CCN(C[C@H]1CC[C@@H](N)CC1)CC2` was tested. Which Percent Effect did it give?
Answer: Its Percent Effect is 1.5%.

Question: How did the Percent Effect turn out when `Cc1ccccc1C(=O)NC[C@@H]1CCN(C(=O)c2cccn2C)C[C@H]1O` was run?
Answer: Its Percent Effect is -3.19%.

Question: With `CCc1cc(N2CCC(NCCc3ccccc3F)CC2)nc(C)n1` as the compound, how does the Percent Effect read?
Answer: The Percent Effect was 1.26%.

Question: `O=C(CCc1nc(-c2ccsc2)no1)NCC1CCN(C2CC2)C1` (centres undefined) was tested. Which Percent Effect did it give?
Answer: Its Percent Effect is 1.07%.

Question: How did the Percent Effect turn out when `CCOc1cc(NC(=O)N2CCOC3(CCC3)C2)ccc1C` was run?
Answer: Its Percent Effect is -1.23%.

Question: How did the Percent Effect turn out when `O=C(c1nnn(-c2ccc(F)cc2)n1)N(CCO)Cc1ccccc1` was run?
Answer: The Percent Effect was 3.9%.

Question: Which Percent Effect does the source give for `CN(Cc1ccncc1)Cc1cnn(-c2ccc(F)cc2)c1` here?
Answer: Its Percent Effect is 11.6%.

Question: With `COCC(=O)N1CCN(C(C)c2ncc(-c3ccccc3)o2)CC1` (centres undefined) as the compound, how does the Percent Effect read?
Answer: The Percent Effect was 2.58%.

Question: Which Percent Effect does the source give for `Cc1nc[nH]c1CN1CCC(C2CCN(CCc3ccccc3)C2)CC1` (centres undefined) here?
Answer: The Percent Effect was -0.168%.

Question: `CC(C)c1noc(C(C)N2CCN(Cc3noc(C4CC4)n3)CC2)n1` (centres undefined) was tested. Which Percent Effect did it give?
Answer: Its Percent Effect is -0.511%.

Question: For `Cc1nc(COC(=O)c2cccc3c2OCCO3)no1`, which Percent Effect is on record?
Answer: The Percent Effect was -12.1%.

Question: How did the Percent Effect turn out when `Cc1nn(C)c2nc(N(Cc3nccs3)C3CC3)sc12` was run?
Answer: Its Percent Effect is 1.18%.

Question: How did the Percent Effect turn out when `Cc1ccc(C(CNC(=O)c2cc(=O)c3ccccc3[nH]2)N(C)C)cc1` (centres undefined) was run?
Answer: Its Percent Effect is 6.26%.

Question: With `Cc1cc(C(=O)N2CCC(CCC(=O)NCCN(C)C)CC2)ccc1O` as the compound, how does the Percent Effect read?
Answer: The Percent Effect was 21.5%.
